Results filed as inconclusive are left out. Some compounds were tested as several samples or in several runs, with calls that do not always agree. Activity calls are given as the source filed them. The calls were made as follows, unless noted: active = hit-call score of the fitted dose curve at least 0.9, where 1 is the maximum; inactive = score below 0.9.

Test [1] deals with Estrogen receptor (Homo sapiens) (UniProt P03372). The test can be described thus: CCTE_Deisenroth_AIME_384WELL_LUC_Active: CCTE's 384-well Estrogen Receptor Transactivation Assay with AIME metabolic competence (ERTA luciferase; metabolism positive), Deisenroth Lab (AID 2284030; active = hit-call score of the fitted dose curve at least 0.9, where 1 is the maximum). The gist of the method:
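Estrogenic luciferase signal in VM7Luc4E2 cells is measured at 24 hour, after chemicals have been preconditioned 2 hours with PB/BNF-induced rat hepatic S9 in alginate. Gain of signal is fitted relative to 17beta-estradiol, across 0.002 - 200 uM.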

Test [2] has the same target. The test can be described thus: CCTE_Deisenroth_AIME_384WELL_LUC_Inactive: CCTE's 384-well Estrogen Receptor Transactivation Assay without AIME metabolic competence (ERTA luciferase; metabolism negative), Deisenroth Lab (AID 2284038; active = hit-call score of the fitted dose curve at least 0.9, where 1 is the maximum;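 also: VM7Luc4E2 breast cells given medium preincubated 2 h with S9-free microspheres; hits raise estrogen receptor luciferase signal so potencies reflect agonists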). The method in brief:
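Chemicals (10-point series, 0.002 - 200 uM) were incubated 2 hours with alginate-water microsphere lids lacking S9, then the conditioned medium was transferred to VM7Luc4E2 breast cells for 24 hour. Luciferase induction was read by bioluminescence, fitted upward relative to 17beta-estradiol.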

The nature of test [3]: CCTE_Deisenroth_AIME_384WELL_CTox_Inactive: Cytotoxicity Assessment (CTOX) in CCTE's 384-well Estrogen Receptor Transactivation Assay without AIME metabolic competence (metabolism negative), Deisenroth Lab (AID 2284039; active = hit-call score of the fitted dose curve at least 0.9, where 1 is the maximum;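 also: cell viability via live-cell protease substrate cleaved to fluorescent probe; cells exposed 24 h to medium preincubated 2 h with alginate-water beads without S9; loss of fluorescence signal means loss of viability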). The gist of the method:
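Fluorescent protease-substrate viability readout after 24 h exposure of VM7Luc4E2 cells to conditioned medium. Chemicals (0.002–200 uM) first sat 2 h over alginate-water beads, no S9. Data fitted bidirectionally, loss of signal meaning viability loss.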

Test [4] addresses Estrogen receptor (Homo sapiens) (UniProt P03372). The test can be described thus: CCTE_Deisenroth_AIME_384WELL_LUC_Shift: CCTE's 384-well Estrogen Receptor Transactivation Assay with AIME metabolic competence data shift (ERTA luciferase; difference in metabolism positive and negative), Deisenroth Lab (AID 2284041).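 Also: shift is response with S9 minus without S9 so positive means metabolism raised ER signal.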 The gist of the method: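 Test chemicals (0.002–200 uM, 10-point) were pre-incubated 2 h with alginate microspheres containing phenobarbital/beta-naphthoflavone-induced male Sprague Dawley rat liver S9 or water, then medium was transferred to VM7Luc4E2 cells for 24 h luciferase readout; shift = S9-positive minus S9-negative normalized response.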

Test [5] is described as follows: CCTE_Shafer_MEA_dev_firing_rate_mean: CCTE's Neural Network Formation Assay for Mean Firing Rate, Shafer Lab (AID 2284031). The gist of the method: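 Developing rat cortical networks on MEA plates undergo 12-day compound exposure. Firing frequency, averaged across active electrodes, is integrated as area under the curve over four recording days, referenced to DMSO.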

A short description of test [6]: CCTE_Shafer_MEA_dev_active_electrodes_number: CCTE's Neural Network Formation Assay for Number of Active Electrodes, Shafer Lab (AID 2284040; active = hit-call score of the fitted dose curve at least 0.9, where 1 is the maximum;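 as to AC50: potency for loss of active electrodes versus DMSO so lower counts are hits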). The gist of the method: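 Rat cortical primary cultures, 1.5 x 10^5 cells/well, PEI-coated MEA, laminin drop. Continuous exposure DIV 0–12; full media/compound change DIV 5, 9. Readout: electrodes with mean firing ≥5 spikes/min; AUC across days; loss vs DMSO.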

Test [7] is described as follows: CCTE_Shafer_MEA_dev_burst_rate: CCTE's Neural Network Formation Assay for Burst Rate, Shafer Lab (AID 2284042). The gist of the method: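 Exposure ran continuously over 12 days of network development in rat cortical cultures, with compound refreshed during full media changes on DIV 5 and 9. Single-electrode bursts per recording time, well-mean over active electrodes, trapezoidal AUC across days 5–12, fitted downward relative to DMSO.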

Test [8] in a line: CCTE_Deisenroth_AIME_384WELL_CTox_Active: Cytotoxicity Assessment (CTOX) in CCTE's 384-well Estrogen Receptor Transactivation Assay with AIME metabolic competence (metabolism positive), Deisenroth Lab (AID 2284037; active = hit-call score of the fitted dose curve at least 0.9, where 1 is the maximum;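 also: chemicals first conditioned 2 h by alginate-bound induced rat liver S9 before cells; activity means signal loss indicating cell death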). The method in brief: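 Cytotoxicity in VM7Luc4E2 breast cells, 24 hour, measured as protease-substrate fluorescence loss, after 2-hour metabolic conditioning with induced rat hepatic S9 in alginate microspheres. Concentrations 0.002 - 200 uM, 10 points, bidirectional fitting.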

Chain of Estrogen receptor (Homo sapiens) (P03372 whole entry, looked up): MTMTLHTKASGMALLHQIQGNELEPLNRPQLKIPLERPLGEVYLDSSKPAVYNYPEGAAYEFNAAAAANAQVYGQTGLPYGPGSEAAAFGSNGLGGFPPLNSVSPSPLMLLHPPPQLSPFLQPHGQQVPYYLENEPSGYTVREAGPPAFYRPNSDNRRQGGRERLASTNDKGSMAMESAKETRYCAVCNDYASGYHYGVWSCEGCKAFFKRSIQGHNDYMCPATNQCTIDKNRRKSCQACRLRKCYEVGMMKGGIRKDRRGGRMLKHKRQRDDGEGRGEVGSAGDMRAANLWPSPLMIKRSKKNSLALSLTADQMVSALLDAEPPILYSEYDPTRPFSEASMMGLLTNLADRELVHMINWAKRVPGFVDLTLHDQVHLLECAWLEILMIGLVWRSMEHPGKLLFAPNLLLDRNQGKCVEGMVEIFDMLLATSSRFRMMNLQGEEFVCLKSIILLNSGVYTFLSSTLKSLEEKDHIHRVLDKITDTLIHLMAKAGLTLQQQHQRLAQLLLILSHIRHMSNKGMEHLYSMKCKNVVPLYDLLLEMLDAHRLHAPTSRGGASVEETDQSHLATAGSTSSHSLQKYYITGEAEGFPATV

Take `C(=C(c1ccccc1)c1ccccc1)c1ccccc1`: the AC50 was 4.42 µM (active) in test [1], 9.48 µM (active) in test [2] and 0.869 µM (active) in test [4]. Also, in test [3], the molecule was classed as inactive.
As for `CC(C)(C)C(=O)CC(=O)C(F)(F)C(F)(F)C(F)(F)F`, the molecule was called inactive in test [5] and in test [7]. The half-maximal activity concentration (AC50) in test [6] was 25.2 µM (active).
Take `OCC(F)(F)C(F)(F)C(F)(F)C(F)(F)C(F)(F)C(F)F`: the call in test [5], in test [6] and in test [7] was inactive.
Consider `Cc1ccc(S(=O)(=O)OCC(F)(F)C(F)(F)C(F)(F)C(F)(F)C(F)(F)C(F)F)cc1`, for which the outcome in test [5] and in test [7] was inactive.
Turning to `O=C(O)C(F)(F)C(F)(F)C(F)(F)C(F)(F)C(F)(F)C(F)(F)C(F)(F)C(F)(F)Cl`, the result in test [5], in test [6] and in test [7] was inactive.
`COC(=O)CCC(F)(F)C(F)(F)C(F)(F)C(F)(F)F`: the molecule was classed as inactive in test [5] and in test [7].
As to `O=C(O)C(F)(F)C(F)(F)C(F)(F)C(F)(F)C(F)(F)C(F)(F)C(F)(F)C(F)(F)C(F)(F)C(F)F`, the molecule was called inactive in test [5] and in test [7].
For `CC(CCl)OP(=O)(OC(C)CCl)OC(C)CCl` (centres undefined), the molecule was classed as inactive in test [5], in test [6] and in test [7]. Further, the half-maximal activity concentration (AC50) in test [6] is 50 µM (active).
Take `O=S(=O)(OCCOC(F)(F)F)C(F)(F)F`: the result in test [5], in test [6] and in test [7] was inactive.
As for `NC(=O)C(F)(F)C(F)(F)C(F)(F)C(F)(F)F`, the molecule was called inactive in test [5] and in test [7].
Turning to `OC[C@@H](O)[C@@H](O)[C@H](O)[C@@H](O)CO`, the outcome in test [5], in test [6] and in test [7] was inactive.
`CCN(Cc1cccc(S(=O)(=O)O)c1)c1ccc(C(=C2C=CC(=[N+](CC)Cc3cccc(S(=O)(=O)O)c3)C=C2)c2ccc(O)cc2S(=O)(=O)[O-])cc1`: the half-maximal activity concentration (AC50) in test [8] was 124 µM (active); in test [3], 100 µM (active). In addition, the result in test [4] was inactive.

The record behind these values is PubChem BioAssay (EPA / NIEHS).
